Measured values reported in the supplement of paper PMC6992640.
Structures can show the parent of a compound that is named as a salt.

System: WHIM30 (cells of a triple-negative basal-like breast cancer xenograft)
Assay: cell viability of combination (% of vehicle); higher = less cytotoxic
Conditions: 1 µM; 72 h; partner dose: 10 nM
Procedure: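 PDX cells were treated for 72 h with each drug at 1 µM plus carfilzomib (10 nM; 100 nM for WHIM2). Luciferase viability is expressed as percent of vehicle.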

| Structure (SMILES) | cell viability of combination |
| --- | --- |
| CCCCCOc1ccc(-c2ccc(-c3ccc(C(=O)N[C@H]4C[C@@H](O)[C@@H](O)NC(=O)[C@@H]5[C@@H](O)[C@@H](C)CN5C(=O)[C@H]([C@@H](C)O)NC(=O)[C@H]([C@H](O)[C@@H](O)c5ccc(O)cc5)NC(=O)[C@@H]5C[C@@H](O)CN5C(=O)[C@H]([C@@H](C)O)NC4=O)cc3)cc2)cc1 [Anidulafungin] + CC(C)C[C@H](NC(=O)[C@H](CCc1ccccc1)NC(=O)CN1CCOCC1)C(=O)N[C@@H](Cc1ccccc1)C(=O)N[C@@H](CC(C)C)C(=O)[C@@]1(C)CO1 [Carfilzomib] | 16.7 |
| CC1=C(C(=O)OC(C)C)C(c2cccc([N+](=O)[O-])c2)C(C(=O)OC2CN(C(c3ccccc3)c3ccccc3)C2)=C(N)N1 (stereo not given) [Azelnidipine] + CC(C)C[C@H](NC(=O)[C@H](CCc1ccccc1)NC(=O)CN1CCOCC1)C(=O)N[C@@H](Cc1ccccc1)C(=O)N[C@@H](CC(C)C)C(=O)[C@@]1(C)CO1 [Carfilzomib] | 14.5 |
| COc1nc2ccc(Br)cc2cc1[C@@H](c1ccccc1)[C@@](O)(CCN(C)C)c1cccc2ccccc12 [Bedaquiline fumarate] + CC(C)C[C@H](NC(=O)[C@H](CCc1ccccc1)NC(=O)CN1CCOCC1)C(=O)N[C@@H](Cc1ccccc1)C(=O)N[C@@H](CC(C)C)C(=O)[C@@]1(C)CO1 [Carfilzomib] | 22.5 |
| C#Cc1cccc(Nc2ncnc3cc(OCCOC)c(OCCOC)cc23)c1.Cl [Erlotinib Hydrochloride] + CC(C)C[C@H](NC(=O)[C@H](CCc1ccccc1)NC(=O)CN1CCOCC1)C(=O)N[C@@H](Cc1ccccc1)C(=O)N[C@@H](CC(C)C)C(=O)[C@@]1(C)CO1 [Carfilzomib] | 26.3 |
| CCOc1cc2ncc(C#N)c(Nc3ccc(F)c(Cl)c3)c2cc1NC(=O)C=CCN(C)C [Pelitinib (EKB-569)] + CC(C)C[C@H](NC(=O)[C@H](CCc1ccccc1)NC(=O)CN1CCOCC1)C(=O)N[C@@H](Cc1ccccc1)C(=O)N[C@@H](CC(C)C)C(=O)[C@@]1(C)CO1 [Carfilzomib] | 5.92 |
| Cc1ccc(-n2[nH]c(C)c(NN=C3C=CC=C(c4cccc(C(=O)O)c4)C3=O)c2=O)cc1C [Eltrombopag] + CC(C)C[C@H](NC(=O)[C@H](CCc1ccccc1)NC(=O)CN1CCOCC1)C(=O)N[C@@H](Cc1ccccc1)C(=O)N[C@@H](CC(C)C)C(=O)[C@@]1(C)CO1 [Carfilzomib] | 19.8 |
| CO[C@H]1C[C@@H]2CC[C@@H](C)[C@@](O)(O2)C(=O)C(=O)N2CCCC[C@H]2C(=O)O[C@H]([C@H](C)C[C@@H]2CC[C@@H](O)[C@H](OC)C2)CC(=O)[C@H](C)/C=C(\C)[C@@H](O)[C@@H](OC)C(=O)[C@H](C)C[C@H](C)/C=C/C=C/C=C/1C [Rapamycin (Sirolimus)] + CC(C)C[C@H](NC(=O)[C@H](CCc1ccccc1)NC(=O)CN1CCOCC1)C(=O)N[C@@H](Cc1ccccc1)C(=O)N[C@@H](CC(C)C)C(=O)[C@@]1(C)CO1 [Carfilzomib] | 25.8 |
| Oc1c(Cl)cc(Cl)c2cccnc12 [Chloroxine] + CC(C)C[C@H](NC(=O)[C@H](CCc1ccccc1)NC(=O)CN1CCOCC1)C(=O)N[C@@H](Cc1ccccc1)C(=O)N[C@@H](CC(C)C)C(=O)[C@@]1(C)CO1 [Carfilzomib] | 19 |
| COc1cccc2c1C(=O)c1c(O)c3c(c(O)c1C2=O)CC(O)(C(=O)CO)CC3OC1CC(N)C(O)C(C)O1 (stereo not given) [Doxorubicin] + CC(C)C[C@H](NC(=O)[C@H](CCc1ccccc1)NC(=O)CN1CCOCC1)C(=O)N[C@@H](Cc1ccccc1)C(=O)N[C@@H](CC(C)C)C(=O)[C@@]1(C)CO1 [Carfilzomib] | 8.32 |
| N.N.O=C([O-])C1(C(=O)[O-])CCC1.[Pt+2] [Carboplatin] + CC(C)C[C@H](NC(=O)[C@H](CCc1ccccc1)NC(=O)CN1CCOCC1)C(=O)N[C@@H](Cc1ccccc1)C(=O)N[C@@H](CC(C)C)C(=O)[C@@]1(C)CO1 [Carfilzomib] | 22.9 |
| Cc1cc(-n2c(=O)[nH]c(=O)n(C)c2=O)ccc1Oc1ccc(SC(F)(F)F)cc1 [Toltrazuril] + CC(C)C[C@H](NC(=O)[C@H](CCc1ccccc1)NC(=O)CN1CCOCC1)C(=O)N[C@@H](Cc1ccccc1)C(=O)N[C@@H](CC(C)C)C(=O)[C@@]1(C)CO1 [Carfilzomib] | 19.3 |
| CC[C@@]1(O)C(=O)OCc2c1cc1n(c2=O)Cc2cc3c(CN(C)C)c(O)ccc3nc2-1 [Topotecan] + CC(C)C[C@H](NC(=O)[C@H](CCc1ccccc1)NC(=O)CN1CCOCC1)C(=O)N[C@@H](Cc1ccccc1)C(=O)N[C@@H](CC(C)C)C(=O)[C@@]1(C)CO1 [Carfilzomib] | 7.16 |
| COc1ccc(C[C@H](N)C(=O)N[C@@H]2[C@H](O)[C@H](n3cnc4c(N(C)C)ncnc43)O[C@@H]2CO)cc1.Cl.Cl [Puromycin dihydrochloride] + CC(C)C[C@H](NC(=O)[C@H](CCc1ccccc1)NC(=O)CN1CCOCC1)C(=O)N[C@@H](Cc1ccccc1)C(=O)N[C@@H](CC(C)C)C(=O)[C@@]1(C)CO1 [Carfilzomib] | 5.17 |
| CN(C)CC=CC(=O)Nc1cc2c(Nc3ccc(F)c(Cl)c3)ncnc2cc1OC1CCOC1.O=C(O)C=CC(=O)O.O=C(O)C=CC(=O)O (stereo not given) [Afatinib dimaleate] + CC(C)C[C@H](NC(=O)[C@H](CCc1ccccc1)NC(=O)CN1CCOCC1)C(=O)N[C@@H](Cc1ccccc1)C(=O)N[C@@H](CC(C)C)C(=O)[C@@]1(C)CO1 [Carfilzomib] | 12.9 |
| Cl.OC(CNCC(O)C1CCc2cc(F)ccc2O1)C1CCc2cc(F)ccc2O1 (stereo not given) [Nebivolol] + CC(C)C[C@H](NC(=O)[C@H](CCc1ccccc1)NC(=O)CN1CCOCC1)C(=O)N[C@@H](Cc1ccccc1)C(=O)N[C@@H](CC(C)C)C(=O)[C@@]1(C)CO1 [Carfilzomib] | 21.2 |
| CCc1oc2ccccc2c1C(=O)c1cc(Br)c(O)c(Br)c1 [Benzbromarone] + CC(C)C[C@H](NC(=O)[C@H](CCc1ccccc1)NC(=O)CN1CCOCC1)C(=O)N[C@@H](Cc1ccccc1)C(=O)N[C@@H](CC(C)C)C(=O)[C@@]1(C)CO1 [Carfilzomib] | 20.1 |
| COc1cc2c(Oc3ccc4[nH]c(C)cc4c3F)ncnc2cc1OCCCN1CCCC1 [Cediranib (AZD217)] + CC(C)C[C@H](NC(=O)[C@H](CCc1ccccc1)NC(=O)CN1CCOCC1)C(=O)N[C@@H](Cc1ccccc1)C(=O)N[C@@H](CC(C)C)C(=O)[C@@]1(C)CO1 [Carfilzomib] | 11.6 |
| CC1=CC(=O)c2ccccc2C1=O [Menadione] + CC(C)C[C@H](NC(=O)[C@H](CCc1ccccc1)NC(=O)CN1CCOCC1)C(=O)N[C@@H](Cc1ccccc1)C(=O)N[C@@H](CC(C)C)C(=O)[C@@]1(C)CO1 [Carfilzomib] | 21.4 |
| Cl.Fc1ccc(C2CCNCC2COc2ccc3c(c2)OCO3)cc1 (stereo not given) [Paroxetine HCl] + CC(C)C[C@H](NC(=O)[C@H](CCc1ccccc1)NC(=O)CN1CCOCC1)C(=O)N[C@@H](Cc1ccccc1)C(=O)N[C@@H](CC(C)C)C(=O)[C@@]1(C)CO1 [Carfilzomib] | 12.9 |
| C=C1C(=CC=C2CCCC3(C)C2CCC3C(C)CCCC(C)(C)O)CC(O)CC1O (stereo not given) [Calcitriol] + CC(C)C[C@H](NC(=O)[C@H](CCc1ccccc1)NC(=O)CN1CCOCC1)C(=O)N[C@@H](Cc1ccccc1)C(=O)N[C@@H](CC(C)C)C(=O)[C@@]1(C)CO1 [Carfilzomib] | 19.1 |
